A selection: hits, their analogues and other compounds. The true share with any hit is near 2.6%.
HSP90 refold inh: inhibitors of HSP90 luciferase refolding in rabbit reticulocyte lysate. luciferase refolding luminescence, 3 h. inhibition, % at 5.6 µM. hit rate 0.91% among 290,000;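 active means inhibition above the screen-wide mean plus 3 SD, computed separately per campaign, cut at about 16% in these data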;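 further: 0% = DMSO wells and 100% = 60 µM geldanamycin wells; inhibitors lower the luminescence because luciferase stays unfolded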
LGR2 antag: Drosophila LGR2 receptor signaling inhibition. AID 720647. HEK293 LGR2, CRE-luciferase, bursicon-stimulated, 4 h. inhibition, % at 9.99 µM. hit rate 0.35% among 380,000;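 active means drop in luminescence signal, shown as inhibition above about 50% in the replicate tests, limit read from the data, passing the limit was not always enough; inconclusive means probably only some replicates passing the limit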;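 further: agonist challenge used bursicon conditioned medium at about half maximal strength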
TROY signal inh: inhibitors of TROY-dependent NF-kB signaling; Q293 LMP1-TROYcd NF-kB luciferase reporter, 4 h; inhibition, % at 10 µM; hit rate 0.98% among 360,000; AID 1347056;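 active means compounds whose plate-normalised and pattern-corrected inhibition of the luciferase reporter signal at the single screening dose is 50% or more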
aDG glyco up: alpha-DG glycosylation activation; Pro5-aDG cells, alpha-DG glycosylation AlphaScreen (IIH6); 0% Pro5, 100% B10-LARGE cell signal; activation, % at 10 µM; hit rate 0.22% among 360,000; AID 624168;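 active means activation of at least 8% versus controls, or a plate z-score of at least 8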;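 further: Pro5 are CHO cells carrying HIG-tagged alpha-DG that lacks glycosylation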
TWEAK-Fn14 inh: inhibitors of TWEAK-Fn14 interaction signaling; hit rate 2% among 360,000; TWEAK-stimulated Fn14 reporter cells, luciferase luminescence, 8 h; inhibition, % at 10 µM; AID 1159606; in the data active means inhibition above about 50%
EBV LMP1 NFkB: inhibitors of Epstein-Barr LMP1-induced NF-kappaB reporter; LMP1-induced NF-kappaB luciferase reporter cells, luminescence; inhibition, % at 12.5 µM; hit rate 0.69% among 350,000; AID 504558; in the data active means inhibition above about 41%; inconclusive means no clear call, values can overlap the other calls;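 further: 0% = neutral control wells and 100% = reference inhibitor control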
HSP90 confirm: HSP90 inhibition, confirmation assay; inhibition, % at 5.9 µM; rabbit reticulocyte lysate, luciferase refolding luminescence, 3 h; shares compounds with HSP90 refold inh; hit rate 64% among 2,300; in the data active means inhibition above about 18%;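 further: 0% = vehicle wells and 100% = reference inhibitor wells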
luciferase ctr: counter-screen for HSP90 inhibitors: inhibitors of firefly luciferase; shares compounds with HSP90 refold inh; purified native firefly luciferase, luminescence; inhibition, % at 5.9 µM; hit rate 48% among 2,300;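 active means inhibition above the mean inhibition of all tested sample wells plus 3 SD, cut at about 10% in these data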;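 further: 0% = DMSO with luciferase and 100% = wells lacking luciferase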
Target sequence (P08659 whole entry, looked up): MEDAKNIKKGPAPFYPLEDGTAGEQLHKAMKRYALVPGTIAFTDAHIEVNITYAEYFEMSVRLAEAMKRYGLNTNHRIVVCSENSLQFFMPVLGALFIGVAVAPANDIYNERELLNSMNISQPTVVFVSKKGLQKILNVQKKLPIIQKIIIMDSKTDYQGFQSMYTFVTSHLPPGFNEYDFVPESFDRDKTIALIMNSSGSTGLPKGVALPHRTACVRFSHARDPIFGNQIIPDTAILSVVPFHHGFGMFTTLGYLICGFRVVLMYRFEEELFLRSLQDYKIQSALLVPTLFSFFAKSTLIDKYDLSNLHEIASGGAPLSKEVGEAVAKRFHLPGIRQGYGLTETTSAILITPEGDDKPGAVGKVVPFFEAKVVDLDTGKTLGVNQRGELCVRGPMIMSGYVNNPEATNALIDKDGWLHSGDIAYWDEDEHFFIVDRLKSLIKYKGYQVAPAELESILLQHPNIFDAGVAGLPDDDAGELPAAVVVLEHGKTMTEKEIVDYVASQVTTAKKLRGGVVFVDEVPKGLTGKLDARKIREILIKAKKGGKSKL
The depositor's hits bear a star; u = inconclusive; x = no result given.

SMILES	HSP90 refold inh	LGR2 antag	TROY signal inh	aDG glyco up	TWEAK-Fn14 inh	EBV LMP1 NFkB	HSP90 confirm	luciferase ctr
CCCC(=O)Nc1ccc2c(c1)C(=O)N(C)C[C@H](OC)[C@@H](C)CN(Cc1nccs1)[C@@H](C)CO2	x	1.5	x	x	x	x	x	x
O=C(C[C@@H]1C[C@H]2c3cc(NC(=O)C4CCC4)ccc3O[C@H]2[C@H](CO)O1)NCc1cccnc1	x	-20.5	x	x	x	x	x	x
CCN(CC)S(=O)(=O)c1ccc(C)c(NC(=O)CN(C)C)c1	48.8*	-10.4	53.4*	-0.2	15.8	-0.3	-3.5	-4.5
Nc1cc2nn(-c3ccccc3)nc2cc1Cl	42.6*	x	-23.7	-0.1	-5.2	-67.2	18.1*	-8.2
O=[N+]([O-])c1ccc(/C=C/c2ccc3ccccc3n2)cc1	20.7*	54.4*	54.5*	-0.3	60.1*	4.2	66.5*	53.9*
C[C@@H]1CN([C@@H](C)CO)S(=O)(=O)c2ccc(Br)cc2O[C@H]1CN(C)S(=O)(=O)c1ccc(F)cc1	x	10.5	x	x	x	x	x	x
CCCCN(C)C(=O)c1cc2cc3ccc(OC)cc3nc2s1	29.9*	x	24.9	0.3	74.1*	-8.7	39.2*	26.5*
Cc1cc(C)c2c(N)c(-c3nc4ccccc4[nH]3)sc2n1	-3.6	x	-19.3	0.1	-15.2	-34.4	x	x
Cc1ccc(OCc2nc(-c3ccccn3)no2)c(Br)c1	40.4*	x	36.4	0.1	84.8*	38.1	65.3*	61.5*
O=C1CCC(c2ccccc2)c2ccccc21 (configuration not stated)	x	3.3	10.1	0.1	-13.8	x	x	x
CC(C)n1cc(/C=N/Nc2ccc(C(=O)O)cc2)c2ccccc21	62.6*	-0.8	61.7*	-0.1	81.2*	4.5	70.6*	61.7*
O=C(NC1CC1)c1ccc(-c2nc3ccccc3s2)s1	76.0*	x	70.8*	0.2	96.7*	42.3*	80.5*	77.1*
C(=C\c1ccc2ccccc2n1)/c1ccccc1	35.1*	93.9*	56.8*	-0.1	74.4*	39.8	83.4*	77.1*
N#C[C@H]1[C@@H](c2ccccc2)[C@H](CO)N1C(=O)CN1CCOCC1	x	-1.0	x	x	x	x	x	x
CC1(C(=O)N2CCN(Cc3ccccc3Cl)CC2)CC1(Cl)Cl (configuration not stated)	19.1*	-32.9	-44.0	0.0	-10.3	-1.9	-6.4	-16.0
C[C@H](CO)N1C[C@H](C)[C@H](CN(C)C)Oc2ncc(-c3cccnc3)cc2C1=O	x	6.3	x	x	x	x	x	x
Cc1ccc(C(=O)Nc2ccc(C(=O)O)cc2NC(=O)c2ccc(C)cc2)cc1	60.3*	6.7	13.2	-0.1	41.0	-10.8	55.1*	36.8*
COc1ccc(S(=O)(=O)N(C)C[C@@H]2Oc3c(NC(=O)Nc4ccccc4)cccc3C(=O)N([C@@H](C)CO)C[C@@H]2C)cc1	x	10.1	x	x	x	x	x	x
Cc1ccc(C)c(NS(=O)(=O)c2ccc(-c3cnc(C4CC4)o3)cc2)c1	2.0	-19.1	49.7	0.3	19.9	16.4	x	x
CC(C)(C)c1ccc(-c2noc(CCC(=O)Nc3cccnc3)n2)cc1	45.0*	15.9	58.1*	-0.1	36.2	78.3*	3.7	-18.8
Cn1c2ccccc2c(=O)c2cc(C#CC3(O)CCCCC3)ccc21	72.4*	82.3*	88.1*	0.6	89.7*	10.6	76.3*	71.4*
Cc1ccc(C(=O)O)cc1-n1c(C)cc(C=O)c1C	0.1	22.3	16.9	0.2	2.4	4.8	x	x
O=C(O)c1ccc(COc2ccc3c4c(c(=O)oc3c2)CCC4)o1	78.4*	x	-40.2	-0.1	30.3	12.9	79.4*	33.5*
N/C(=N\OC(=O)c1cccc(Br)c1)c1ccccn1	42.2*	77.1*	65.8*	0.1	86.4*	45.1*	25.8*	73.7*
COc1cccc2oc3ccc(C#CC4(N)CCCCC4)cc3c(=O)c12	6.4	-12.7	49.4	-0.2	38.0	-10.8	x	x
SMILES	HSP90 refold inh	LGR2 antag	TROY signal inh	aDG glyco up	TWEAK-Fn14 inh	EBV LMP1 NFkB	HSP90 confirm	luciferase ctr
C[C@@H]1CN([C@@H](C)CO)C(=O)c2cccc(NS(C)(=O)=O)c2O[C@@H]1CN(C)Cc1ccccc1	x	10.4	x	x	x	x	x	x
Cc1csc(NC(=O)c2ccccc2)n1	2.6	-23.2	-51.6	-0.1	1.8	-7.9	x	x
C[C@H]1CCCCO[C@H](CN(C)S(=O)(=O)c2ccccc2)[C@@H](C)CN([C@@H](C)CO)C(=O)c2cc(N(C)C)ccc2O1	x	-22.8	x	x	x	x	x	x
COC(=O)c1ccc(COc2ccc3c(C)c(C)c(=O)oc3c2)o1	18.5*	-113.4	-58.5	0.1	-40.4	-17.9	76.4*	-17.4
O=C(NCc1ccc(F)cc1)C1CCCN1C(=O)Nc1cccc(F)c1 (configuration not stated)	23.6*	2.1	8.3	-0.1	7.5	11.6	-1.1	-3.4
O=Nc1c2cc3ccccc3[nH]c-2c2ccccc12	x	23.8	1.5	-0.2	38.6	-34.2	x	x
CCc1nnc(N/N=C/c2cccs2)n1N	66.2*	1.6	-3.9	-0.1	21.6	-5.6	-1.2	-5.2
O=C(C[C@H]1CC[C@@H](NC(=O)Nc2ccc(C(F)(F)F)cc2)[C@@H](CO)O1)NCc1cccc(F)c1	x	-11.1	x	x	x	x	x	x
Cc1ccc(C(=O)Nc2cc3ccccc3oc2=O)cc1	49.7*	99.1*	87.6*	-0.2	101.6*	79.3*	97.8*	92.1*
Cc1ccc(C(=O)Nc2c3c(nn2C(C)(C)C)CS(=O)(=O)C3)cc1[N+](=O)[O-]	-4.3	8.8	-26.6	0.0	11.1	5.3	x	x
COc1ccc(C(=O)c2coc3ccc(O)c(CN4CCCCC4)c23)cc1	47.1*	6.4	-23.1	0.4	-17.3	1.3	-0.8	-10.5
COc1ccc(-c2ncncc2-c2ccc(Cl)cc2)c(O)c1	4.2	5.4	25.4	0.1	18.8	-0.1	x	x
Cc1cc(C)c(S(=O)(=O)Nc2cc(SCC(=O)O)c(O)c3ccccc23)cc1C	-2.6	x	x	x	x	x	x	x
CN1CCCCN2[C@H](CO)[C@@H](c3ccc(-c4cccnc4)cc3)[C@@H]2C1	x	1.5	x	x	x	x	x	x
CCOc1ccc(-c2cc(C(=O)N3CCN(c4ccccn4)CC3)c3ccccc3n2)cc1	0.2	22.3	0.8	4.1	18.1	12.5	x	x
O=[N+]([O-])c1ccc(-c2ccc(C=Nc3cccc4ccccc34)o2)cc1	18.4*	x	62.8*	0.3	61.9*	-2.8	0.4	-7.6
C/C=C/c1ccc([C@@H]2[C@H](CO)N3C(=O)CN(S(=O)(=O)c4cccc(F)c4)C[C@@H]23)cc1	x	15.2	x	x	x	x	x	x
C[C@@H]1CN([C@H](C)CO)C(=O)Cc2cc(NS(=O)(=O)c3ccccc3)ccc2O[C@@H]1CN(C)CC1CCCCC1	x	0.2	x	x	x	x	x	x
COc1ccc(-c2cc3c(=O)n(CC(=O)NCCCN4CCC(Cc5ccccc5)CC4)ncn3n2)cc1	55.3*	7.6	10.0	6.2	40.6	15.9	59.5*	6.8

Screening results (PubChem BioAssay)
